The panel holds about 79,000 compounds, 15% with a hit somewhere; the sample as a whole holds those more often. Activity calls are given as the source filed them. Rule as the data show it: active = growth inhibition above about 70%; inactive = the rest.
What was measured:
[1] = NCI Yeast Anticancer Drug Screen. Data for the rad50 strain (AID 155);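 also: 0% = growth of vehicle-only cultures of the same strain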; details: S. cerevisiae rad50 strain growth inhibition; at 50.0 µM; active compounds read high
In short: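 Genetically altered yeast (DNA repair pathway); compound treatment; growth inhibition vs vehicle ctrl.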

[2] = NCI Yeast Anticancer Drug Screen. Data for the mec2-1 strain (AID 157); details: S. cerevisiae mec2-1 strain, at 50.0 µM, active compounds read high
In short: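 Cells of the genetically defined mec2-1 yeast strain are incubated with test compound. Inhibition of growth is calculated against vehicle-treated controls.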

[3] = NCI Yeast Anticancer Drug Screen. Data for the sgs1 mgt1 strain (AID 161);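 also: 0% = growth of cultures given vehicle only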; details: S. cerevisiae sgs1 mgt1 strain, at 50.0 µM, active compounds read high
In short: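 Mutant yeast exposed to compound; growth scored against vehicle-only wells.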

[4] = NCI Yeast Anticancer Drug Screen. Data for the cln2 rad14 strain (AID 165);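 also: 0% = growth equal to vehicle treated cultures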; details: S. cerevisiae cln2 rad14 strain, at 50.0 µM, active compounds read high
In short: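 The screen exposed genetically defined yeast (cln2 rad14) to test compounds and scored growth inhibition relative to vehicle-treated controls.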

[5] = NCI Yeast Anticancer Drug Screen. Data for the bub3 strain (AID 167); details: S. cerevisiae bub3 mutant strain, at 50.0 µM, active compounds read high
In short: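 Yeast carrying a defined mutation is treated with each compound, and growth is compared with that of vehicle-exposed cells to give inhibition.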

[6] = NCI Yeast Anticancer Drug Screen. Data for the mlh1 rad18 strain (AID 175); details: S. cerevisiae mlh1 rad18 strain growth inhibition; at 50.0 µM; active compounds read high
In short: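 Compound-treated yeast growth, normalised to vehicle controls. Strain bears defined DNA repair mutations.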

Measured: growth inhibition

O=C(O)CCC(=O)NC1c2ccccc2Oc2ccccc21
inactive: [1] -5.9% | [2] -1.75% | [3] 11.6% | [4] -10.2% | [5] 7.85% | [6] 5.95%

O=C(O)CN1CCSc2ccccc2CN(CC(=O)O)CCSc2ccccc2C1
inactive: [1] 4.5% | [2] 3.1% | [3] -2.6% | [4] -32% | [5] 12.7% | [6] -8%

Clc1ccc2c(Cl)ncnc2c1I
inactive: [1] -2.5% | [2] -13.8% | [3] 28.9% | [4] 3% | [5] 4.4% | [6] -4.2%

O=C(/C(=C(/[O-])C(F)(F)F)[n+]1ccc2ccccc2c1)C(F)(F)F
inactive: [1] -16.4% | [2] -2.4% | [3] -5.3% | [4] -40.1% | [5] -28.6% | [6] -0.4%

CCO/C=C\C(OCC)OCC
inactive: [1] 3.55% | [2] -8.95% | [3] 3.1% | [4] -15.2% | [5] 18.2% | [6] -0.6%

CCCCCCCCCSCCOC(=S)N(C)C
active: [3] 79.2%
inactive: [1] 13.7% | [2] 14.7% | [4] 2.7% | [5] 21.8% | [6] 34.6%

CN1C(=O)C(=O)n2c(cc3ccccc32)C1=O
inactive: [1] 1.15% | [2] 6.15% | [3] 7.25% | [4] 6.2% | [5] -0.25% | [6] -13.1%

CC(=O)NOCC1NC(=O)C(CONC(C)=O)NC1=O (stereo unspecified)
inactive: [1] 14% | [2] 18.1% | [3] -47.1% | [4] -3.4% | [5] -48.2% | [6] -54.6%

Cc1ccc(C2(C)CC/C(=N/N=C3/CCC(C)(c4ccc(C)c(C)c4)c4cc(C)c(C)cc43)c3cc(C)c(C)cc32)cc1C (stereo unspecified)
inactive: [1] -17% | [2] -13.8% | [3] -27.9% | [4] -40.6% | [5] -11.4% | [6] -12.4%

CCN(CC)CCNc1cc2ccccc2c2sc3ccccc3c(=O)c12
active: [1] 98.5% | [2] 99.2% | [3] 97.6% | [4] 98.8% | [5] 98.2% | [6] 98.3%

CCOc1cn(C2OC(CO)C(O)C2O)c(=O)[nH]c1=O (stereo unspecified)
inactive: [1] -33.9% | [2] -28.4% | [3] -16.2% | [4] 3.55% | [5] -25.2% | [6] 3.5%

COc1c(CCl)cc(-c2sc3ccccc3c(=O)c2CCl)cc1CCl
inactive: [1] -7.25% | [2] -7.3% | [3] 1.1% | [4] 2.85% | [5] -1.8% | [6] 1.85%

Cc1cc(C)c(C(=O)/C=C(\N)C(=O)c2c(C)cc(C)cc2C)c(C)c1
inactive: [1] -7.05% | [2] 0% | [3] 2.75% | [4] 14.7% | [5] 27.1% | [6] 4.75%

S=c1nc[nH]c2c1cnn2-c1ccccc1
inactive: [1] 5.6% | [2] 19.6% | [3] 54.4% | [4] -13.2% | [5] -7.3% | [6] 40.2%

COc1ccc(C)cc1S(=O)(=O)c1ccc(C)cc1[N+](=O)[O-]
inactive: [1] 6.6% | [2] -2.85% | [3] 2.15% | [4] 34.5% | [5] 23.3% | [6] -15.4%

Cc1ccc(S(=O)(=O)Nc2nc3ccccc3c(=O)n2C2CCCCC2)cc1
inactive: [1] 27.2% | [2] 11.3% | [3] -43.2% | [4] 2.1% | [5] -19.5% | [6] -3.5%

CCCCCCCCCCCCOP(=O)(O)OP(=O)(O)OCC1OC(n2ccc(N)nc2=O)CC1O (stereo unspecified)
inactive: [1] 27.9% | [2] 21.5% | [3] 27.6% | [4] 17.1% | [5] 22.1% | [6] 18.2%

COc1ccc(C2CC(c3cc(C)ccc3O)=NC(N)=N2)cc1 (stereo unspecified)
inactive: [1] 19.6% | [2] 12.8% | [3] 15.8% | [4] 13.2% | [5] 13.4% | [6] 23.4%

O=S(=O)(c1ccc(I)cc1)c1ccc(I)cc1
inactive: [1] 22.6% | [2] 0.1% | [3] -9.15% | [4] 5.2% | [5] 5.35% | [6] 3.7%

COc1ccc(COC(=O)Oc2ccc(Cl)cc2)cc1OC
active: [1] 93.8% | [4] 79.8% | [5] 90.5% | [6] 94.8%
inactive: [2] 63.3% | [3] 50.7%

Cn1c(=S)sc2ccc(S(=O)(=O)C(F)F)cc21
inactive: [1] 23.7% | [2] 20.9% | [3] 4.7% | [4] 12.8% | [5] 22.6% | [6] 25.1%

NC(=O)CCCC(C(N)=O)(c1ccccc1)c1ccccc1
inactive: [1] 9.2% | [2] 13.3% | [3] 3.25% | [4] -11.2% | [5] -7.15% | [6] -3.9%

CCOc1nc(N)nc(C)c1N=Nc1cccc([N+](=O)[O-])c1
inactive: [1] 20.9% | [2] 8.55% | [3] 7% | [4] -7.35% | [5] 36% | [6] 32%

COc1cc(Br)cc(OC)c1Oc1cc(OC)c(OC)c(OC)c1Br
inactive: [1] 45.8% | [2] 12.4% | [3] 36% | [4] 2.4% | [5] 10.8% | [6] 24.9%

NCCCn1cnc2c(N)ncnc21
inactive: [1] 8.95% | [2] -1.55% | [3] -4.55% | [4] -18.6% | [5] -16.4% | [6] 0.65%

CC1(C)CC2(CC(C)(C)N1O)NC(=O)OC2=O
inactive: [1] 2.5% | [2] -5.3% | [3] -1.05% | [4] -18.6% | [5] -23.1% | [6] 1.3%

CN(C)C(N)=Nc1ncnc2ccccc12
inactive: [1] -14.6% | [2] 15.2% | [3] 0.45% | [4] 15.7% | [5] -5.85% | [6] -1.8%

COC1CC(N=[N+]=[N-])C(OS(C)(=O)=O)C(C)O1 (stereo unspecified)
inactive: [1] -2.35% | [2] 22.1% | [3] 1.7% | [4] 3.7% | [5] -9% | [6] 14.8%

O=C1OC(=O)C2=C1C1C=CC2CC1
inactive: [1] 3.4% | [2] -7.05% | [3] 3% | [4] 0% | [5] -9.05% | [6] 13.4%

CSc1nc2c(cnn2C)c(=O)[nH]1
inactive: [1] 14.7% | [2] -1.95% | [3] 3.3% | [4] -4.55% | [5] 10.5% | [6] 24.6%

CC(O)C(N=Cc1ccccc1[O-])C(=O)[O-].CC(O)C(N=Cc1ccccc1[O-])C(=O)[O-].[Co+2] (stereo unspecified)
inactive: [1] -7% | [2] -2.05% | [3] -16.6% | [4] 4.4% | [5] 7.65% | [6] -25.9%

C=CN1C(=O)c2ccccc2C1=O
inactive: [1] -12.8% | [2] -12.4% | [3] -8.95% | [4] 6.3% | [5] -6.5% | [6] -24%

CC(CC(=N)N)NC(=O)C1CCC(N)=N1 (stereo unspecified)
inactive: [1] 6% | [2] -41.2% | [3] 2.15% | [4] -1.6% | [5] -14.2% | [6] -9.75%

CC1CC(C)OC2(CCCC2)O1 (stereo unspecified)
inactive: [1] 8.45% | [2] -8.05% | [3] 2.2% | [4] -12.8% | [5] 4.05% | [6] -5.3%

CCCCCC(CC)OC(=O)Nc1cccc2ccccc12 (stereo unspecified)
inactive: [1] 6.05% | [2] 7.2% | [3] 10.7% | [4] -9.15% | [5] -3.35% | [6] 0.1%

CC(O)CNc1ncnc2ccccc12 (stereo unspecified)
inactive: [1] -13.5% | [2] -12.2% | [3] -3.15% | [4] -5.1% | [5] 9.15% | [6] 4.05%

CCOC(=O)c1cc(NC(C)=O)c(C)n1C
inactive: [1] -5.4% | [2] 8.6% | [3] -3.45% | [4] -26.6% | [5] 11.1% | [6] 16.4%

O=C(Nc1cc(Cl)c(Cl)cc1Cl)OCc1ccc2c(c1)OCO2
inactive: [1] -12.1% | [2] -32.3% | [3] -14.4% | [4] 6.25% | [5] -25.2% | [6] -14.6%

O=C(Nc1cccc(C(F)(F)F)c1)C(=O)C(C(=O)c1ccc(Cl)c(Cl)c1)C1OC(=O)c2ccccc21 (stereo unspecified)
inactive: [1] 34.9% | [2] 19.2% | [3] -1.35% | [4] 63.6% | [5] 45.4% | [6] 37.4%

CS(=O)(=O)ON1C(=O)c2ccccc2C1=O
inactive: [1] 9.9% | [2] -52% | [3] -3.9% | [4] 6.5% | [5] -2.6% | [6] -9.55%

CO/C(=N\N=C\c1ccc(OC)c(OC)c1)c1ccncc1
inactive: [1] -21.6% | [2] -37.9% | [3] -12.9% | [4] -7.75% | [5] -28.6% | [6] -40%
